The text below walks through data of the supplement of paper PMC6555819.

This assay has as its system VDR:RXRa (NR concentration 270 nM, RXRa partner concentration 90 nM). Put plainly: PBM binding z-score (relative to random genomic background probes); higher = stronger binding; sequences stand for … in GC…GCGATTGACAGCGTAGAATGAAGG
As to the method: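 Protein-binding microarray (Agilent 4x180K custom design, double-stranded 60-nt probes: 5' GC cap, 34-nt variable region, 24-nt constant primer region; full probe sequence given). Purified or IVT nuclear receptor:RXRα heterodimers (3:1 NR:RXRα, mostly 270:90 nM) or homodimers were incubated for 1 h in PBS with 2% milk and no ligand, then detected with Alexa488 antibodies. Fluorescence from o1-orientation probes (~5 replicates averaged) was converted to z-scores against 500 random hg19 background probes. Variable regions are seed direct-repeat (DR0–DR5) sites, all their single-nucleotide variants and half-site ablations.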
In turn, CTTCCAAGGTCAGCAGGTCAGTGAAAGCGACGTG displayed a PBM binding z-score of 4.03.

TTACCAAGGTGAGCTGAGGTCGTAGATCCAACTC: the PBM binding z-score came out at 3.45.

On to CCGAGTAGGTTATGGGGTATTCAGGCAACGGTGA, for which the PBM binding z-score turned out to be 0.559.

In turn, TAGCCTATGTCATTGGGCCAGTATAGTACGCATC displayed a PBM binding z-score of -0.316.

CGTCCAAGGTCATAGGAGATCAGTGAAGACAGAT yielded a PBM binding z-score of 4.3.

Take AGTCAAAGTTCATCTAGGTTACGTAAGATATGCT: the PBM binding z-score was found to be 5.8.

As for AGTCAAAGTTCAGGACGAGGAAACGTAAAGCACG, the PBM binding z-score was determined as 2.2.

With TCATATAGGTAAATGCTAGGTGAAAATCCGATCT, the PBM binding z-score was determined as 0.793.

As for TCTCGGAGGACGCGAAGGTCAGAGCTTTCCAGAG, the PBM binding z-score came out at 1.23.

The sequence CCTCGGAGGACAACAGGAGGTTAGAGCTGCCAGA registered a PBM binding z-score of -0.265.

For GCTCGGAGGACAAGGTCGGAGCTTTGTCCGTAGA, the PBM binding z-score is -0.159.

In the case of CAAACTAGGTCAAAAGTCAAAGTCGAGCCAACCA, the PBM binding z-score was determined as 2.46.

CCAGACAGGTGAGAAGGTAACTCAACCTCGATTA yielded a PBM binding z-score of 0.0485.

As for GCAGACGGGTGAAACGCAGGTAACTCAGGGTGGC, the PBM binding z-score is -0.555.

TAGCCTAGGTCATGCGCGCCAGTATAGTGTCGGC showed a PBM binding z-score of 2.05.

In turn, CTCGAAAGGTCGGTTGAGGTGAGCATACGGATAA came in with a PBM binding z-score of 2.26.

In the case of CAACCTAGGTCAAGGTCAAAGTCGGTTTGTGCCA, the PBM binding z-score amounted to 5.45.

ACTATTAGTTGCCTTAGGGCAACCGATACGACGC showed a PBM binding z-score of -0.026.

In turn, ATACCAAGGTGATCGTGAGGTCGTTGACACTAAC registered a PBM binding z-score of 3.35.

As to CAAACTAGGTCAAAGGTTAAAGTCGAGCCAACCA, the PBM binding z-score is 4.87.

TCATATAGGTAAAGGTGCAAGTCGAACGATATGA registered a PBM binding z-score of 0.567.

Turning to TGAATGAGGTTAAAGATCAGGAAACGTGGCGTCG, the PBM binding z-score was found to be 1.95.

In the case of GCGACTTGGGCAAAGCAGGTTACCATAAGGTTGG, the PBM binding z-score was -0.467.

CTCGAAAGGTCGTGTTCAGGTGAGTATACCAAAC had a PBM binding z-score of 3.35.

For CTTACTGGGCCAAGGTCATTGATCAGTCAAAGCA, the PBM binding z-score was 3.44.

ATCTCTAGGTATAGTTCAGTGAAAGATCGATAGA came in with a PBM binding z-score of 1.04.

The sequence CGAACGAGTGCATGAGTTGATAGCAAATGCCGAT yielded a PBM binding z-score of 1.58.

The sequence TGAATGAGGTTATTAGATCAGGGAACGTTGCAAA came in with a PBM binding z-score of 0.99.

As to ACAGACAGGTGGGTGAAGGTAACTCAGCTGGACG, the PBM binding z-score is -0.163.

Sequence CGTCCAAGGTCAAGGTCAGTGAGAGAGACTCGAA displayed a PBM binding z-score of 4.84.

GTACCAAGGTGAATAGGTCGGTGATGAGTAGGCG gave a PBM binding z-score of 0.312.

In the case of GCAGACAGGTGAAACGCAGGTAACTGAGGGTGGC, the PBM binding z-score is -0.361.

TCAGACAGGTGAAGGTATCTCAGGTACGCAGTCG: the PBM binding z-score is 0.814.

As to ACCTCTAGGTAAAGTTCAGTGAAAGATCGATAGA, the PBM binding z-score worked out at 0.835.

Sequence CGAACTAGGTCAAGGACACTGAATCTCCGCACGC displayed a PBM binding z-score of 1.57.

Sequence TCTATTCGTTGAAGGGCAACCGACGAGTCCGTTT came in with a PBM binding z-score of 1.08.

In the case of TTACCCAGGTGAAGGTCGTTGATCCCTCTGTAGA, the PBM binding z-score amounted to 1.05.

ATCGAAAGGTCGACGAGGTGATTATACACCGTTT came in with a PBM binding z-score of 5.76.

As for GCTAGTTGGTCAGTAAAAGATCACACACCGGTCG, the PBM binding z-score was -0.204.

CCGACTGGGGCAGAAAGTTTACCATACCATCCGG came in with a PBM binding z-score of 0.484.
